Source: ChEMBL document CHEMBL3988442, “University of Dundee, Small-Polar-MMV Screening Library” (2021)
For part of these data: Measured potencies and affinities stand elsewhere.

Experiments:
Set-up in all cases: scale not given: direction of the effect not stated beside the values
[1] = target: Protein translocase subunit SecA (Escherichia coli (strain K12)) (UniProt P10408); assay: Assay to Identify E. coli SecA ATPase Inhibitors; type: functional; conditions: 30 µM
[2] = target: T1, Ubiquitin-activating enzyme e1, putative (Leishmania donovani (strain BPK282A1)) (UniProt E9BSI1); assay: Leishmania donovani Ubiquitin Activating Enzyme (LdE1); type: functional; conditions: 30 µM
T1 sequence (whole entry): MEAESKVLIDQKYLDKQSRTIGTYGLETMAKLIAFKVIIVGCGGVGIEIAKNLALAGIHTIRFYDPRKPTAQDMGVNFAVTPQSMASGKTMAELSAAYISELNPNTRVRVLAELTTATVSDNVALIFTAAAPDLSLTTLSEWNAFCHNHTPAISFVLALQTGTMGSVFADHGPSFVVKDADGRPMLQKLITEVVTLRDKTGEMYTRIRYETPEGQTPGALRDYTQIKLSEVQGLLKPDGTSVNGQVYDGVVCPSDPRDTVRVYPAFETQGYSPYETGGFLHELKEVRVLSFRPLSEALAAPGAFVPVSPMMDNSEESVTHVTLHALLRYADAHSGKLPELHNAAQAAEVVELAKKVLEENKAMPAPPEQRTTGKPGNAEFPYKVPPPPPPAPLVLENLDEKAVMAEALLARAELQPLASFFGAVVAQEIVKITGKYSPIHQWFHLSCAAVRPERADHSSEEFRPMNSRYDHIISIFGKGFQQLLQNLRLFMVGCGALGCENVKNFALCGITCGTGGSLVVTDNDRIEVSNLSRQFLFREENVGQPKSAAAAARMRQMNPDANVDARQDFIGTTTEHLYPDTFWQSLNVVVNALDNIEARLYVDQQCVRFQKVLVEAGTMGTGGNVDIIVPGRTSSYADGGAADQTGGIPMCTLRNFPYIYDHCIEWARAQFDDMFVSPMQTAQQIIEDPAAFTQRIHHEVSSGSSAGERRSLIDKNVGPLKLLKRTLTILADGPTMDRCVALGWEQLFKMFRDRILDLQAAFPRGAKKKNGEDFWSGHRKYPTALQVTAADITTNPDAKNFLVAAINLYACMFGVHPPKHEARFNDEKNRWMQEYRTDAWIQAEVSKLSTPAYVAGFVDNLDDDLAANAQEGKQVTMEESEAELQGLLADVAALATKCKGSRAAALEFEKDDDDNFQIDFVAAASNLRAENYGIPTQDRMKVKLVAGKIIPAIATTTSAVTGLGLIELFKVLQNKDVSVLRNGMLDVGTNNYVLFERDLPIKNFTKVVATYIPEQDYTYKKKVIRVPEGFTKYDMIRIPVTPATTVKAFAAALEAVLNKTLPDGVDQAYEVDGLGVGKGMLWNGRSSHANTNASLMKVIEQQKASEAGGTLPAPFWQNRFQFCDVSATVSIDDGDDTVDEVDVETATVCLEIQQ

[3] = target: T2, Aspartate--tRNA(Asp/Asn) ligase (Mycobacterium tuberculosis (strain ATCC 25618 / H37Rv)) (UniProt P9WFW3); assay: Assay for Asp RNA synthetase-1 from Mycobacterium tuberculosis; type: functional; conditions: 30 µM; further: in the data most compounds retested in dose-response had high values
T2 sequence (whole entry): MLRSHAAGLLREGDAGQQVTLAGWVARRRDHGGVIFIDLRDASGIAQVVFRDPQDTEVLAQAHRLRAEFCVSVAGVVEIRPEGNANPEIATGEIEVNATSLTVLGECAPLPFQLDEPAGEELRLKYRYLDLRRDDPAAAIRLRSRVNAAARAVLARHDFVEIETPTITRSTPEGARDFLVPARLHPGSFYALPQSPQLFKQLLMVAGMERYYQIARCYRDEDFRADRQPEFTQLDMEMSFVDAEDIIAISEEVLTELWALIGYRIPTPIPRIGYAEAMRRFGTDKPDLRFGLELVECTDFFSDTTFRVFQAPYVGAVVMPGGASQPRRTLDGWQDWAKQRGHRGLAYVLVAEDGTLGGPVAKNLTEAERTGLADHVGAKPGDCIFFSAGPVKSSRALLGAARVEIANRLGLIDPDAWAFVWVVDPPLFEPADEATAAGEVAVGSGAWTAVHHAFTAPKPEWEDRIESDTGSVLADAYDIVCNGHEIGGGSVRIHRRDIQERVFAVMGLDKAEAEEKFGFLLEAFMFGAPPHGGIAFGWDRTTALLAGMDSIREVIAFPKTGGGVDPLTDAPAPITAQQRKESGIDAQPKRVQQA

[4] = target: AMP-activated protein kinase, AMPK (Homo sapiens) (UniProt P54646+O43741+P54619+Q9UGJ0+Q9Y478+Q13131+Q9UGI9); assay: AMP-dependent Kinase enzyme assay. An in vitro enzyme assay that detects ADP turnover that is directly proportional to AMPK activity. This uses naive AMPK that is activated during the assay with MK-8722; type: functional; conditions: 30 µM
[5] = target: Sialic acid-binding Ig-like lectin 9 (Homo sapiens) (UniProt Q9Y336); assay: Hs-Siglec9 ALPHAscreen SOP 20170721; conditions: 10 µM
Chain of Sialic acid-binding Ig-like lectin 9 (Homo sapiens) (Q9Y336 whole entry): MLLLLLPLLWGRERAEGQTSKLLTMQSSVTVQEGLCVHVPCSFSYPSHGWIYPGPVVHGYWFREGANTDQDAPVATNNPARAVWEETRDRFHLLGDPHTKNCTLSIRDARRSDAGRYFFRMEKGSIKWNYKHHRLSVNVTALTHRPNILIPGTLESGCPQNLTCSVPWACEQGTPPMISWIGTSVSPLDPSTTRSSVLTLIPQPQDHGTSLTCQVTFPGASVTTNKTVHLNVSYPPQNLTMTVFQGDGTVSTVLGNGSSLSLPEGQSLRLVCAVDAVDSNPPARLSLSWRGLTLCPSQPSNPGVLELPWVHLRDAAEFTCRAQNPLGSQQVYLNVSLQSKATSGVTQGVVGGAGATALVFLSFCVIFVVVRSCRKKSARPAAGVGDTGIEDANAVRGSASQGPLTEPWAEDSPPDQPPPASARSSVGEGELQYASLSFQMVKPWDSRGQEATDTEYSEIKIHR

Trypanosoma cruzi = assay: Trypanosoma cruzi phosphomannomutase and mannose-1-phosphate guanylyltransferase assay; type: functional; conditions: 10 µM
[6] = target: T3, Arginase-2, mitochondrial (Homo sapiens) (UniProt P78540); assay: in vitro enzyme assay to detect the production of urea directly proportional to the activity of Arginase II; type: functional; conditions: 33.3 µM; further: in the data most compounds retested in dose-response had high values
T3 sequence (whole entry): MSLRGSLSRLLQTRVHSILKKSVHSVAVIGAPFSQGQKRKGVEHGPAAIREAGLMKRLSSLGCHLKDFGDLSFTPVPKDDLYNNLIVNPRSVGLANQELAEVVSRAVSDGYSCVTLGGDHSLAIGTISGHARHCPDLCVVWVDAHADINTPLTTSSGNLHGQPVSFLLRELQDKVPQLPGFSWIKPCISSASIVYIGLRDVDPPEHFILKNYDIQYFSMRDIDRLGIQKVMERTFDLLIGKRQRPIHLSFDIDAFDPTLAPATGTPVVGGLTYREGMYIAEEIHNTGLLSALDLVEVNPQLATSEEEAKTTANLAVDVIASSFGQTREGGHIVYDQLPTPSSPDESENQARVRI

[7] = target: T4, Proteasome subunit beta (Trypanosoma cruzi) (UniProt O96673); assay: Trypanosoma cruzi proteasome chymotrypsin-like activity (TcProtChymo) assay.; further: in the data most compounds retested in dose-response had high values; type: functional; conditions: 9.37 µM
T4 sequence (whole entry): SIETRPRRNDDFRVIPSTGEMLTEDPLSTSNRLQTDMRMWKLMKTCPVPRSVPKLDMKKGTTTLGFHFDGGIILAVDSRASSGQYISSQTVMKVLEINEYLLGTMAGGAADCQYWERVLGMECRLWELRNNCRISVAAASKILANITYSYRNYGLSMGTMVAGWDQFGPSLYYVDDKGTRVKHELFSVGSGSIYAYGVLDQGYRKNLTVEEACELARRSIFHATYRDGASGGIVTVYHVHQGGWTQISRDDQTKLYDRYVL

Homo sapiens = species: Homo sapiens; assay: To identify inhibition of the IFN signalling (Jak-Stat) pathway via expression of an eGFP reporter gene under the control of an IFN-stimulated response element (ISRE) containing MxA promoter.; type: functional; conditions: 30 µM
[8] = target: Shiga toxin 2 (Escherichia coli O157:H7) (UniProt P09385+P09386); assay: E. coli 0.157:H7 Shiga Toxin SOP - stx2 screening assay; type: functional; conditions: 30 µM
[9] = target: T5, Tyrosyl-tRNA synthetase, putative (Trypanosoma cruzi (strain CL Brener)) (UniProt Q4DSP6); assay: Trypanosoma cruzi tyrosyl tRNA synthetase (TcYRS) _High Tyrosine SOP; type: functional; conditions: 30 µM; further: in the data most compounds retested in dose-response had high values
T5 sequence (whole entry): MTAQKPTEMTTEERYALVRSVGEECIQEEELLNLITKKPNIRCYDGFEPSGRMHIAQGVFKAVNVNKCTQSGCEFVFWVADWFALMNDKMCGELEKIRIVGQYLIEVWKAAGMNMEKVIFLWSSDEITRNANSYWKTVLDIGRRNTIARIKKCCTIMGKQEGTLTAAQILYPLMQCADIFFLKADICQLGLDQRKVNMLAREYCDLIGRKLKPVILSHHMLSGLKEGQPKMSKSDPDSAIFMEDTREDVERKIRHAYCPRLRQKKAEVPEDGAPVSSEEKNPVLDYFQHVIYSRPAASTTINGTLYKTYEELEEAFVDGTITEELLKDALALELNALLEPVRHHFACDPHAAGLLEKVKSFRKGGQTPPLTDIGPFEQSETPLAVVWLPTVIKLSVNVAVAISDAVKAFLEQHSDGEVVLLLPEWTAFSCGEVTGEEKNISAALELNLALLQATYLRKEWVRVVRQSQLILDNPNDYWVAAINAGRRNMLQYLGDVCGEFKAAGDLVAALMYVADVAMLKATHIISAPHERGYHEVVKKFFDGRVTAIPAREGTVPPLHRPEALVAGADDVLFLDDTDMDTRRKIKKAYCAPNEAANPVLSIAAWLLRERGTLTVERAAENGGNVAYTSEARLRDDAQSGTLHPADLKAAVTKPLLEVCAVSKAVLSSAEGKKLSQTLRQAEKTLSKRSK

[10] = target: T5, Tyrosyl-tRNA synthetase, putative (Trypanosoma cruzi (strain CL Brener)); assay: Trypanosoma cruzi tyrosyl tRNA synthetase (TcYRS) SOP; type: functional; conditions: 30 µM
[11] = target: Chromo domain-containing protein 1 (Saccharomyces cerevisiae (strain ATCC 204508 / S288c) (Baker's yeast)) (UniProt P32657); assay: ScCHD-1 Enzyme Inhibition Assay; type: functional; conditions: 30 µM; further: in the data most compounds retested in dose-response had high values
Chain of Chromo domain-containing protein 1 (Saccharomyces cerevisiae (strain ATCC 204508 / S288c) (Baker's yeast)) (P32657 whole entry, the tested form may be a part): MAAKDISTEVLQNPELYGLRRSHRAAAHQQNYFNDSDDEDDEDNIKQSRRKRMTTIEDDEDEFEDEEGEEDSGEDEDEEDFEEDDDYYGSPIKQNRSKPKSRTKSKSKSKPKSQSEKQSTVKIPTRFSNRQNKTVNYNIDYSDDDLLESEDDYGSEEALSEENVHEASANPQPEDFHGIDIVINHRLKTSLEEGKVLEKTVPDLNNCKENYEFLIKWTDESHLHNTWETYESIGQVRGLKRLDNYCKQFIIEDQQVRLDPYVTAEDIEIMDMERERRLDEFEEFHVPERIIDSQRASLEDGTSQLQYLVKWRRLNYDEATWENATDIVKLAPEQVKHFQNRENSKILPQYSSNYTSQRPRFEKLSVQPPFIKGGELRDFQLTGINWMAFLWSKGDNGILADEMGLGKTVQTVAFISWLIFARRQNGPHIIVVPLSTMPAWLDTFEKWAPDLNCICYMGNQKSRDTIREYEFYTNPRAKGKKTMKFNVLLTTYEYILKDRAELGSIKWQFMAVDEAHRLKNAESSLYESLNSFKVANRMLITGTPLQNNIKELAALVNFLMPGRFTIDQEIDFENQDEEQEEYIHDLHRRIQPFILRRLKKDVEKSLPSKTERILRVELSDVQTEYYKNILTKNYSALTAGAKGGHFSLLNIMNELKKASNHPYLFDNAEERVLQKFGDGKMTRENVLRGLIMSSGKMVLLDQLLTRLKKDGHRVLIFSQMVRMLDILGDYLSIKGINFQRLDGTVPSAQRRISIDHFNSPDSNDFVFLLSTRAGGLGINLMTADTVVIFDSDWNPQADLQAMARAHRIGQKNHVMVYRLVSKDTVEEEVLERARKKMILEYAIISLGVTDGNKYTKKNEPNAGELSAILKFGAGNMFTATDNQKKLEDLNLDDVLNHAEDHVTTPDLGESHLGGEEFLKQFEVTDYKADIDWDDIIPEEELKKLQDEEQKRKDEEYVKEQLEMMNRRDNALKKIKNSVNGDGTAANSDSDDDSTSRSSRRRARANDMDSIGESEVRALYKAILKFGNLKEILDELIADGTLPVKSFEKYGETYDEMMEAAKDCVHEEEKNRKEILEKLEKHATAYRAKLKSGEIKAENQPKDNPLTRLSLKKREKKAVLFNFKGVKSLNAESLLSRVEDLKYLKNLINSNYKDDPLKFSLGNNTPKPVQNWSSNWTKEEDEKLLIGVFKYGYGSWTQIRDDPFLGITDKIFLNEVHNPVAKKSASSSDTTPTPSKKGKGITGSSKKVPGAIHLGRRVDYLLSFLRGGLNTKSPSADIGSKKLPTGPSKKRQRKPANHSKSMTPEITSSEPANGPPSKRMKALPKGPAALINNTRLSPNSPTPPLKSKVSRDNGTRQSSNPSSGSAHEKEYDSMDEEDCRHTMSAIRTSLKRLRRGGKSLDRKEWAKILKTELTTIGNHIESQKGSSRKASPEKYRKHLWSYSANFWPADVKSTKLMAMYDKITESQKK

Chain of Protein translocase subunit SecA (Escherichia coli (strain K12)) (P10408 whole entry): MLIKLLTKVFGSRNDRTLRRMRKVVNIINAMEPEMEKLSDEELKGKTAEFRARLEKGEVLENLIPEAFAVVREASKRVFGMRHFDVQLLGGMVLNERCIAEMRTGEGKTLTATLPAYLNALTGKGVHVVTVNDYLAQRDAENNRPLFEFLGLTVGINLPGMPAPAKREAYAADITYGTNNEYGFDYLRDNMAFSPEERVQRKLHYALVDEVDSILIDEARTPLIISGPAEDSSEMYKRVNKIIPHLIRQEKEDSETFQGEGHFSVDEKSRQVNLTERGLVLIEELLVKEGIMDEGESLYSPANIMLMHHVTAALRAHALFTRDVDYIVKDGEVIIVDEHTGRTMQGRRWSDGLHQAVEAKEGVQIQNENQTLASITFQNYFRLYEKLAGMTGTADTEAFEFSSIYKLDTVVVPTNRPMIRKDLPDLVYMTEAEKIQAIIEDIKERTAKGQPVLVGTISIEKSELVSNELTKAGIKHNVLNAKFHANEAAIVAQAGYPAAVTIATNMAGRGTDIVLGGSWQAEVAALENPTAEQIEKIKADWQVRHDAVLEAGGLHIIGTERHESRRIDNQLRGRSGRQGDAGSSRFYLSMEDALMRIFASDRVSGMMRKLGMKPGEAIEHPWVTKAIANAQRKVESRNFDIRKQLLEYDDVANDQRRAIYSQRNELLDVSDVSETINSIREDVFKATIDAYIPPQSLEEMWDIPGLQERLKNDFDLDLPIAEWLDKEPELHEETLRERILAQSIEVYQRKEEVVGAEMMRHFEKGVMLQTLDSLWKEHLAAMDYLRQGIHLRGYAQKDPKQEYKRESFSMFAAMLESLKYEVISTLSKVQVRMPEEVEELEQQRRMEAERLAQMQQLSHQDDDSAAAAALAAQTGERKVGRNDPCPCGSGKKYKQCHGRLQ

Compound	Percent Effect [1] [%]	Percent Effect [2] [%]	Percent Effect [3] [%]	Percent Effect [4] [%]	Percent Effect [5] [%]	Percent Effect (Trypanosoma cruzi) [%]	Percent Effect [6] [%]	Percent Effect [7] [%]	Percent Effect (Homo sapiens) [%]	Percent Effect [8] [%]	Percent Effect [9] [%]	Percent Effect [10] [%]	Percent Effect [11] [%]
Cc1noc(C)c1CN1CC[C@H]2C[C@@H](c3ccncn3)O[C@@H]2C1	-2.74	8.11	-3.25	5.49	1.24	5.57	-2.87	14.2	17.1	5.98	2.16	17.9	2.76
COCCN1CCC2(COCc3cnc(N4CCOCC4)nc32)C1 (stereo not given)	-9.09	2.67	-3.07	7.61	-2.45	-5.91	-2.1	2.03	21.1	-12	-4.25	-1.28	-8.27
O=C1[C@H]2CN(Cc3cccs3)C[C@H]2CN1c1cncnc1	-5.75	2.6	-7.76	1.57	4.28	-3.25	-8.28	9.65	7.38	-49.4	2.15	1.24	1.9
COc1ccc2c(ccn2CCN)c1	-4.08	-49.3	-3.77	-2.79	5.94	-0.982	0.176	6.65	19	-17.9	7.41	10.3	-4.41
Cc1ccc(N2CCO[C@H]3CN(Cc4cnn(C)c4)C[C@H]32)nn1	-2.13	-2.7	-2.15	0.154	-4.13	-6.55	4.78	18.4	0.179	-2.36	6.49	10.3	2.29
Cc1ccccc1CC(=O)N1CCN(C2CCOC2=O)CC1 (stereo not given)	-3.96	13.5	-0.136	-7.8	2.56	-5.75	-2.81	7.03	11.9	23.2	10.3	16.1	-7.37
NC(=O)CN1CCCN(C(=O)Cc2ccc3ccccc3c2)CC1	-7.48	0	2.66	–	1.74	-13.2	-6.21	0.594	24.3	-25.4	-0.526	-5.13	-8.56
